PubChem BioAssay
Where “and” joins values, the source holds several entries; their conditions need not be identical. Equal entries are not always repeated. Inconclusive results are not listed. Calls of active or inactive are those of the source. Unless noted, cut-off not given; nearly all actives show AC50 up to about 26 µM.

Columns and labels:
[1] = viability loss in pontine glioma line – cell-based, SU-DIPG-XVII, MIPE5.0, CellTiter-Glo, qHTS, dose response (AID 1347060); conditions: CellTiter-Glo ATP luminescence;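 on AC50: cells exposed to compound for 48 hours before viability readout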
[2] = viability loss in pontine glioma line – cell-based, JHH-DIPG-1, MIPE4.0, CellTiter-Glo, qHTS, dose response (AID 1347062; cut-off not given, nearly all actives have AC50 up to about 27 µM;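 on AC50: cells exposed to compound for two days before readout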); conditions: JHH-DIPG-1 viability, CellTiter-Glo ATP luminescence
[3] = viability loss in pontine glioma line – cell-based, SU-DIPG-IV, MIPE4.0, CellTiter-Glo, qHTS, dose response (AID 1347063; cut-off not given, nearly all actives have AC50 up to about 30 µM;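 further: compound exposure lasted 48 hours before the viability readout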); conditions: CellTiter-Glo ATP luminescence
[4] = viability loss in pontine glioma line – cell-based, SU-DIPG-XXV, MIPE5.0, CellTiter-Glo, qHTS, dose response (AID 1347065); conditions: CellTiter-Glo ATP luminescence;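 further: cells exposed to compound for 48 hours before ATP readout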
[5] = growth inhibition of DIPG cells – cell-based, MIPE4.0 library, CellTiter-Glo luminescence, qHTS (AID 1347066; cut-off not given, nearly all actives have AC50 up to about 30 µM;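 further: cells exposed to compound for 48 hours before readout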); conditions: SU-DIPG-VI viability, CellTiter-Glo ATP luminescence
[6] = JHH-DIPG-1 glioma cell viability, MIPE5.0 library, CellTiter-Glo luminescence, qHTS (AID 1347067); conditions: JHH-DIPG-1 glioma viability, CellTiter-Glo ATP luminescence;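 further: cells exposed to compound for 48 hours before readout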
[7] = compounds altering HSF1 focus formation in cells – imaging, Selleck Cancer Library (AID 1347162; in the data active means plate-normalised HSF1 focus index below about 0.46); conditions: human cells, HSF1 nuclear foci imaging, at 10 µM; SSMD: measured here: HSF1 foci SSMD mean; cell count: measured here: cell number; plate-normalised HSF1 focus index: stronger effect = lower value
[8] = growth inhibition, single agent or in combination, cell-based, chromothripsis tumors, cisplatin or BGB combos (AID 1671449; in the data active means inhibition above about 80%;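 further: cells exposed for 96 hours; 0% = vehicle DMSO and 100% = killing by high DMSO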); conditions: LFS_MB_P medulloblastoma cells
[9] = growth inhibition, single agent and combos, cell-based, chromothripsis tumors, cisplatin or BGB combos (AID 1671450; in the data active means inhibition above about 80%;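 further: cells exposed to compound for four days; 0% = vehicle DMSO and 100% = cell killing by high DMSO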); conditions: HDN33 neuroblastoma cells, stronger effect = higher value
[10] = growth inhibition, single agents and combos, ICB984, cell-based, cisplatin or BGB combos, synergistic combos for chromothripsis tumors (AID 1671451; call rule not given here;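 further: cells exposed for 96 hours before readout; 0% = vehicle DMSO and 100% = killing by high DMSO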); conditions: ICB984 medulloblastoma cells, drug combinations, stronger effect = higher value
[11] = growth inhibition, single agents and combos, HTB85, cell-based, BGB or cisplatin IC20 combos, synergistic combos for chromothripsis tumors (AID 1671453; in the data active means inhibition above about 80%;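 further: cells exposed for 96 hours before readout; 0% = vehicle DMSO and 100% = high DMSO killing control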); conditions: HTB85 osteosarcoma cells, drug combinations, stronger effect = higher value
[12] = growth inhibition, MDA-MB-436, cell-based, BGB or cisplatin combos, synergistic combos for chromothripsis tumors (AID 1671458; call rule not given here;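 further: cells exposed for 96 hours; 0% = vehicle DMSO and 100% = killing by high DMSO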); conditions: MDA-MB-436 breast carcinoma growth inhibition, drug combinations, stronger effect = higher value
[13] = BT084 cell growth, single and combined drugs, ICGC_MB145, cisplatin and BGB IC40 combos (AID 1671461; in the data active means inhibition above about 80%;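 further: cells exposed to drugs for 96 hours; 0% = vehicle DMSO and 100% = high DMSO full killing control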); conditions: BT084 medulloblastoma cells, drug combinations, stronger effect = higher value
[14] = RCMB18 cell growth, single agent and combined, cisplatin and BGB IC40 combos (AID 1671462; in the data active means inhibition above about 80%;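 further: cells exposed to compound for four days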); conditions: RCMB18 medulloblastoma cells, stronger effect = higher value
[15] = CRL1545 cell growth, single agent and combined, cisplatin and BGB IC20 combos (AID 1671464; in the data active means inhibition above about 80%;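 further: cells exposed to compound for 96 hours before readout; 0% = vehicle DMSO and 100% = high DMSO killing control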); conditions: CRL1545 osteosarcoma cells, stronger effect = higher value
[16] = growth inhibition of DIPG cells – cell-based, MIPE5.0 library, qHTS (AID 1347068; cut-off not given, nearly all actives have IC50 up to about 30 µM;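 further: cells exposed to compound for 48 hours before viability readout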); conditions: SU-DIPG-XXV viability
[17] = viability loss in pontine glioma line – cell-based, SU-DIPG-XIII, MIPE5.0, CellTiter-Glo, qHTS, dose response (AID 1347064; cut-off not given, nearly all actives have AC50 up to about 23 µM;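 further: cells exposed to compound for 48 hours before the viability read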); conditions: CellTiter-Glo ATP luminescence
[18] = viability loss with induced miR-34 in A549 – imaging, A549 dox-inducible miR-34, nuclei and caspase counts, primary screen (AID 1347080;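 active means compounds whose cell count with miR-34 switched on is under 0.7 times the count with it off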); conditions: A549 miR-34 inducible, Hoechst nuclei count, 48 h
[19] = MELAS cybrid and Rieske KO viability enhancers – cell-based, MELAS cybrids, Rieske KO mouse fibroblasts, CellTiter-Glo, primary screen (AID 1508586;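 active means mean z-score across replicates of 1.96 or higher in either the MELAS or the Rieske mutant cell line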;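 further: z relative to plate mean and SD of compound and empty wells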); conditions: low glucose
[20] = measured here: with BGB IC20 combination, at 0.5 µM
[21] = measured here: with cisplatin IC20 combination, at 0.5 µM

C[C@]1(c2nc3c(C(N)=O)cccc3[nH]2)CCCN1
outcome [1]: inactive
outcome [2]: inactive
outcome [3]: inactive
outcome [4]: inactive
outcome [5]: inactive
outcome [6]: inactive
SSMD [7]: 0.253
cell count [7]: 7190
plate-normalised HSF1 focus index [7]: 1.01 (inactive)
inhibition ([8]; at 0.5 µM, stronger effect = higher value): -27.2% (inactive) and -25.3% (inactive)
inhibition ([8]; measured here: combination with BGB IC20, at 0.005 µM): -35.2% and -15.1%
inhibition ([8]; measured here: combination with BGB IC40, at 0.005 µM): -26.8% and -17.3%
inhibition ([8]; measured here: combination with BGB IC40, at 0.05 µM): -28.3% and -28.8%
inhibition ([8]; measured here: combination with cisplatin, at 0.5 µM, stronger effect = higher value): -54% and -57%
inhibition ([8]; measured here: combination with cisplatin, at 5 µM, stronger effect = higher value): -58.4% and -45%
inhibition ([9]; BGB combo, at 5 µM): -41.3% and 0.864%
inhibition ([9]; at 0.5 µM): -26.5% (inactive) and -7.62% (inactive)
inhibition ([9]; cisplatin combo, at 5 µM): -8.25% and -1.94%
inhibition [9, 20]: -35.3% and -12.7%
inhibition [9, 21]: -24.4% and -3.22%
inhibition ([9]; single agent, at 5 µM): -21.8% and -0.922%
inhibition ([10]; BGB IC20 combo, at 0.005 µM): -10.4% and 0.353%
inhibition ([10]; BGB IC40 combo, at 0.005 µM): -32.9% and -29.7%
inhibition ([10]; BGB IC40 combo, at 0.05 µM): -67.4% and -16%
inhibition ([10]; at 0.5 µM): -18.7% (inactive) and -15.6% (inactive)
inhibition ([10]; cisplatin combo, at 0.05 µM): -73.4% and -19.3%
inhibition ([10]; cisplatin combo, at 0.5 µM): -14.2% and -3.56%
inhibition ([10]; cisplatin combo, at 5 µM): -53.1% and -59.6%
inhibition ([10]; measured here: 5 uM single agent, at 5 µM): -10.3% and -11.7%
inhibition ([11]; at 0.5 µM): -20.2% (inactive) and -2.71% (inactive)
inhibition ([11]; measured here: with BGB IC20, at 0.5 µM): -24.9% and -6.8%
inhibition ([11]; measured here: with BGB IC20, at 5 µM): -10.1% and -13%
inhibition ([11]; measured here: with cisplatin IC20, at 0.5 µM): -31.1% and -8.43%
inhibition ([11]; measured here: with cisplatin IC20, at 5 µM): -30% and -31.9%
inhibition ([11]; single agent, at 5 µM): -4.02% and -2.12%
inhibition ([12]; at 0.5 µM): -1.32% (inactive) and -13.2% (inactive)
inhibition ([12]; measured here: BGB combination, at 0.5 µM): -3.82% and -21.5%
inhibition ([12]; measured here: BGB combination, at 5 µM): -15.2% and -14.8%
inhibition ([12]; measured here: cisplatin combination, at 0.5 µM): -9.15% and -22.2%
inhibition ([12]; measured here: cisplatin combination, at 5 µM): 7.37% and -17%
inhibition ([13]; at 0.5 µM): -14.1% (inactive) and -22% (inactive)
inhibition ([13]; cisplatin combination, at 0.5 µM): -37.9% and -21.6%
inhibition ([13]; cisplatin combination, at 5 µM): 2.98% and -9.14%
inhibition ([13]; measured here: BGB IC40 combination 0.05 uM, at 0.05 µM): 13.6% and 2.76%
inhibition ([13]; single agent, at 5 µM): -8.42% and -18.5%
inhibition ([14]; at 0.5 µM): -11.5% (inactive) and -16.6% (inactive)
inhibition ([14]; cisplatin combo, at 5 µM): -70.2% and -50.3%
inhibition ([14]; measured here: BGB IC40 combination, at 0.05 µM): -22.5% and 6.81%
inhibition ([14]; measured here: combination with cisplatin, at 0.5 µM): -15.1%
inhibition ([14]; single agent, at 5 µM): -28.5% and -25.1%
inhibition ([15]; at 0.5 µM): -23.7% (inactive) and 9.34% (inactive)
inhibition [15, 20]: -29.8% and -8.71%
inhibition [15, 21]: -22.5% and 16.5%
inhibition ([15]; single agent, at 0.05 µM): -19.2% and -14.5%
inhibition ([15]; single agent, at 5 µM): -45.7% and -33.6%

CC(C)c1cnn2c(NCc3ccccc3)cc(N[C@@H](CO)[C@H](O)CO)nc12
AC50 [1]: 263 nM (active)
AC50 [2]: 418 nM (active)
AC50 [3]: 187 nM (active)
AC50 [4]: 235 nM (active)
AC50 [6]: 417 nM (active)
IC50 [16]: 468 nM (active)

CS[C@H]1SC[C@@H]2C(=O)N(C)[C@H](C(C)C)C(=O)OC[C@H](NC(=O)c3cnc4ccccc4n3)C(=O)N[C@H](C)C(=O)N(C)[C@H]1C(=O)N(C)[C@H](C(C)C)C(=O)OC[C@H](NC(=O)c1cnc3ccccc3n1)C(=O)N[C@H](C)C(=O)N2C
AC50 [1]: 3.31 nM (active)
AC50 [2]: 1.18 nM (active)
AC50 [3]: 2.63 nM (active)
AC50 [4]: 2.96 nM (active)
AC50 [6]: 1.86 nM (active)
IC50 [16]: 13.2 nM (active)

CN(C)CCCN=c1c2ccccc2n(C)c2[nH]c(=O)n(C)c(=O)c12
AC50 [1]: 29500 nM (active)
AC50 [2]: 8330 nM (active)
AC50 [3]: 14800 nM (active)
AC50 [17]: 26300 nM (active)
SSMD [7]: -0.045
cell count [7]: 6580
plate-normalised HSF1 focus index [7]: 0.997 (inactive)

CNC(=O)Nc1ccc(-c2nc(N3CC4CCC(C3)O4)c3cnn(C4CCC5(CC4)OCCO5)c3n2)cc1
AC50 [1]: 742 nM (active)
AC50 [2]: 1870 nM (active)
AC50 [3]: 26.4 nM (active)
AC50 [4]: 332 nM (active)
AC50 [6]: 1480 nM (active)
IC50 [16]: 1860 nM (active)
fold change ([18]; stronger effect = lower value, cell number ratio, induced over uninduced): 1.12 (inactive)
fold change ([18]; measured here: relative caspase fold change +Dox/-Dox): 0.588
cell count ([18]; measured here: total cells with miR-34 induction, stronger effect = lower value): 3730
cell count ([18]; measured here: total cells without miR-34 induction): 3320
z-score ([19]; MELAS cybrid survival, CellTiter-Glo 48 h, stronger effect = higher value): 3.93 (active)
z-score ([19]; Rieske KO mouse fibroblast survival, CellTiter-Glo 72 h): -1.7
